Mtb bLac sens – beta-lactam sensitization of Mtb H37Rv, H37Rv; M. tuberculosis H37Rv growth with meropenem, percent inhibition; inhibition, % at 25 µM; 330,000 tested, 0.27% active; call rule not given here;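 further: growth measured after seven days incubation then overnight dye step; 0% = bacteria only wells and 100% = bacteria with antibiotic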
FBA Mtb inh – Mtb FBA enzyme inhibitors, primary screen, biochemical, fluorescence, strain H37Rv; purified M. tuberculosis FBA, fluorescence read-out; 360,000 tested, 2.3% active; inhibition, % at 1 µM; AID 588726, 2011; in the data active means inhibition above about 27%;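 further: 0% = vehicle and 100% = reference inhibitor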
Target sequence (P9WQA3 whole entry, looked up): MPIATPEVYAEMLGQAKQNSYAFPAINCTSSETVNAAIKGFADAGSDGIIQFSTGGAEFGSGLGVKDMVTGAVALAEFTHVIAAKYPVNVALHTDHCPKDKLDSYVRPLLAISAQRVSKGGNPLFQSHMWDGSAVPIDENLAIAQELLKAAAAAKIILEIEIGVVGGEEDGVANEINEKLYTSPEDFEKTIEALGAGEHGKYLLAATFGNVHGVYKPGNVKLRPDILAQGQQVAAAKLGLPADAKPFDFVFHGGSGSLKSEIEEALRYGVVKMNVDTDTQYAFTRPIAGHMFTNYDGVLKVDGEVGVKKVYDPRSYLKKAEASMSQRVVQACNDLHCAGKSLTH
RecA splice inh – Mtb RecA intein splicing inhibitors, primary screen, biochemical, fluorescence, HTS; Protein RecA (Mycobacterium tuberculosis (strain ATCC 25618 / H37Rv)), P9WHJ3; cell-free RecA intein splicing; inhibition, % (concentration not given with the values); 290,000 tested, 0.75% active; AID 2221, 2009; in the data active means inhibition above about 30%;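 further: 0% = vehicle wells and 100% = reference inhibitor control wells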
CCHFV vOTU inh – CCHFV vOTU protease inhibitors, primary screen, biochemical, Pep-AMC substrate, fluorescence; 370,000 tested, 0.55% active; Crimean-Congo hemorrhagic fever virus L polyprotein viral ovarian tumor (vOTU) protease …; AID 651958, 2012; inhibition, % at 11.5 µM; further: 0% = vehicle wells with enzyme and 100% = no enzyme wells
GDH-TPI counter – GDH-TPI coupling enzyme inhibitors, primary screen, artefact control for M. tuberculosis FBA inhibitor project, biochemical, absorbance, full deck | GDH-TPI coupled enzyme counterscreen, NADH absorbance | inhibition, % at 4.8 µM | 360,000 tested, 1.2% active | AID 588335, 2011;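 further: 0% = DMSO wells and 100% = wells lacking the enzyme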
An asterisk follows results filed as active; . = no result given; + = active, no number. Most compounds without a hit are left out; they make up all but 4.2% or so of the library. Unless noted, no stated cut-off is given here; in the data, active means inhibition above about 30%; inactive means the rest.

SMILES | Mtb bLac sens | FBA Mtb inh | RecA splice inh | CCHFV vOTU inh | GDH-TPI counter
C=CCN1C(=O)C(CC(=O)O)S/C1=N/N=C/c1ccc(N(CC)CC)cc1 (configuration not stated) | 6 | 23 | . | -30 | 35*
COc1ccc2oc(C(=O)OCC(=O)N(Cc3ccccc3)C(C)(C)C)c(C)c2c1 | -9 | 9 | 4 | -5 | 3
CN1CCCN(C(=O)CN2C(=O)CC(C)(C)S(=O)(=O)c3ccccc32)CC1 | . | . | . | -4 | .
Cc1cccc(N2CCN(C(=O)c3ccc4c(c3)NC(=O)C(CSCc3ccc(F)cc3)N4)CC2C)c1 (configuration not stated) | 74 | . | 33* | . | .
COCCOC(=O)/C(=C/c1ccc(OC(=O)c2ccccc2)cc1)C(C)=O | -6 | 31* | 3 | . | 10
CCOC(=O)N1CCN(C(=O)c2cc3c(s2)-c2ccccc2OC3)CC1 | 4 | 147* | 0 | -187 | 23
COCCCn1cc(CN2CC=CS2(=O)=O)nn1 | . | . | . | 6 | .
Cc1ccc(S(=O)(=O)N(C(=O)c2ccncc2)c2ccc3oc4c(c3c2)CCCC4)cc1[N+](=O)[O-] | -2 | 2 | -2 | 2 | 1
CC(C)C[C@@H]1COc2cc(Br)ccc2S(=O)(=O)N1Cc1cn(Cc2ccc(F)cc2)nn1 | . | . | . | -9 | .
Cc1cccc(-c2cccc3c4c([nH]c23)[C@@H]2C[C@H]3[C@@H](C(=O)N2CC4)[C@H](C)ON3C)c1 | . | . | . | -20 | .
CCn1cc(/C=C(\NC(=O)c2ccccc2)C(=O)NCCCn2ccnc2)c2ccccc21 | . | 0 | . | 15 | 45*
COC(=O)[C@]12C[C@H](CC(=O)NCCC(C)C)C(=O)N(Cc3ccco3)C1=C[C@H](C(C)C)O[C@@H]2C1CC1 | . | . | . | 6 | .
CC(C)CCn1c(N)c(S(=O)(=O)c2cccs2)c2nc3ccccc3nc21 | 53 | 116* | -1 | -103 | 12
CCOC(=O)CCSc1nc(C)c2cc(C)c(C)cc2n1 | 96 | 2 | 1 | 10 | -3
CC(=O)COc1c(-c2ccco2)oc2ccccc2c1=O | 1 | 24 | -2 | -6 | 32*
COCCn1c(-c2ccc(OC(F)(F)C(F)C(F)(F)F)cc2)nc2c1c(=O)[nH]c(=O)n2CC(C)C (configuration not stated) | 98 | 12 | . | 12 | -7
CCn1c(=O)c(-c2ccccc2)c(O)c2ccccc21 | 5 | 19 | -1 | -6 | -5
COC(=O)c1cc2c(c3c4cc(F)ccc4n(S(=O)(=O)c4ccccc4)c13)C(=O)N(Cc1ccc(C(F)(F)F)cc1)C2 | . | . | . | 12 | .
NC1=NC(c2cccnc2)n2c(nc3ccccc32)N1 (configuration not stated) | 7 | . | 0 | 3 | .
CC(C)CNC(=O)COc1ccc2c3c(c(=O)oc2c1)CCC3 | -5 | 19 | 0 | 15 | 9
CC(=O)Nc1cc2c3c(cccc3c1)-c1ccccc1-2 | . | 140* | . | -181 | 12
Cc1ccc(-c2cnc(-c3ccncc3)o2)cc1 | 6 | + | -9 | -236 | 19
S=C(c1ccc(-c2ccc(Br)cc2)o1)N1CCOCC1 | -4 | -3 | 3 | -4 | 18
Cc1nn(-c2ccccn2)c2c1-c1nc(N3CCOCC3)ncc1CC2 | 98 | 114* | 6 | -16 | 17
COc1cc(C=C(c2nc3ccccc3s2)c2nc3ccccc3s2)ccc1O | 7 | -10 | 51* | 13 | 17
SMILES | Mtb bLac sens | FBA Mtb inh | RecA splice inh | CCHFV vOTU inh | GDH-TPI counter
COc1ccccc1N1CCN(C(=O)COc2cc(C)cc3oc(=O)cc(C)c23)CC1 | 6 | 5 | -1 | -2 | 4
CCc1cc(C(=O)N/N=C/c2c(C)[nH]c3ccccc23)cs1 | 1 | 4 | 1 | 7 | 32*
C[C@@H]1N[C@H]2N(C1=O)c1ccccc1[C@@]21C[C@@H]2C(=O)N[C@](C)(O1)c1nc3ccccc3c(=O)n12 | . | . | . | -2 | .
CN(C)CCNC(=O)c1c(CSc2ccccc2)noc1C(=O)NCc1ccccc1 | -3 | -5 | -3 | 8 | -2
CCOC(=O)C1CCN(C(=O)c2ccccc2CCc2ccccc2)CC1 | -6 | -1 | 4 | 1 | 13
O=C(N/N=C/c1ccccn1)c1[nH]c2ccc([N+](=O)[O-])cc2c1-c1ccccc1 | 52 | -2 | 18 | 4 | 41*
COCCn1c(=N)c(C(=O)NCc2ccco2)cc2c(=O)n3ccccc3nc21 | -4 | 138* | . | -43 | 3
Cc1cccc(NC(=O)CSc2ncnc3sc4c(c23)CCCC4)c1 | . | . | . | 7 | .
